Source: ChEMBL document CHEMBL1961873, “Compounds: GSK PKIS; Assays: Nanosyn kinase panel” (2012)

What was measured:
[1] = molecular target: Mitogen-activated protein kinase 3 (Homo sapiens) (UniProt P27361); conditions: at 1 µM;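 further: values are mean percent inhibition of MAPK3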
[2] = molecular target: SRSF protein kinase 3 (Homo sapiens) (UniProt Q9UPE1); conditions: at 0.1 µM
[3] = molecular target: SRSF protein kinase 3 (Homo sapiens) (UniProt Q9UPE1); conditions: at 1 µM
[4] = molecular target: Mitogen-activated protein kinase 14 (Homo sapiens) (UniProt Q16539); conditions: at 0.1 µM
[5] = molecular target: Mitogen-activated protein kinase 14 (Homo sapiens) (UniProt Q16539); conditions: at 1 µM
[6] = molecular target: Mitogen-activated protein kinase 11 (Homo sapiens) (UniProt Q15759); conditions: at 0.1 µM
[7] = molecular target: Mitogen-activated protein kinase 11 (Homo sapiens) (UniProt Q15759); conditions: at 1 µM
[8] = molecular target: T1, Mitogen-activated protein kinase 13 (Homo sapiens) (UniProt O15264); conditions: at 0.1 µM
T1 sequence (whole entry): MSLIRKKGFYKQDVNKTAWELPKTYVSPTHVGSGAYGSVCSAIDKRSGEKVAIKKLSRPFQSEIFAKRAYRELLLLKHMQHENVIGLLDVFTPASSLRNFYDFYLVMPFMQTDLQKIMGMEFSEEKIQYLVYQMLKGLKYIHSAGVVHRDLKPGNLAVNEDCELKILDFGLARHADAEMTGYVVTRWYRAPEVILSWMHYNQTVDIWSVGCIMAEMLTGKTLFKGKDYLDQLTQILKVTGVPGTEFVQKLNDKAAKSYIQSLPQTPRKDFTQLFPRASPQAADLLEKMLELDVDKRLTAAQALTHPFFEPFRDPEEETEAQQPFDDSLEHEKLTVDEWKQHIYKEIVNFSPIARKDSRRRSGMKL

[9] = molecular target: T1, Mitogen-activated protein kinase 13 (Homo sapiens); conditions: at 1 µM
[10] = molecular target: T2, Mitogen-activated protein kinase 12 (Homo sapiens) (UniProt P53778); conditions: at 0.1 µM
T2 sequence (whole entry): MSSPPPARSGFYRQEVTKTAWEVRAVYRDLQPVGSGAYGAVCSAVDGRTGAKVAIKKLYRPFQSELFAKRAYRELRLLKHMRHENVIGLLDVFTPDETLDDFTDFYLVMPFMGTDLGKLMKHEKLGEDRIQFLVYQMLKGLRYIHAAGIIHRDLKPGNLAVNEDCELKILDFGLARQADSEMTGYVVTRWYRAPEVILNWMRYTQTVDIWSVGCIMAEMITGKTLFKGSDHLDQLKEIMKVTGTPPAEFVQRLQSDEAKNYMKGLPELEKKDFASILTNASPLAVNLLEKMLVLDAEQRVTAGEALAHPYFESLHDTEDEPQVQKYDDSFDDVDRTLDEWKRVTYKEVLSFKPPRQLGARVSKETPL

Mitogen-activated protein kinase 14 (Homo sapiens), sequence (Q16539 whole entry): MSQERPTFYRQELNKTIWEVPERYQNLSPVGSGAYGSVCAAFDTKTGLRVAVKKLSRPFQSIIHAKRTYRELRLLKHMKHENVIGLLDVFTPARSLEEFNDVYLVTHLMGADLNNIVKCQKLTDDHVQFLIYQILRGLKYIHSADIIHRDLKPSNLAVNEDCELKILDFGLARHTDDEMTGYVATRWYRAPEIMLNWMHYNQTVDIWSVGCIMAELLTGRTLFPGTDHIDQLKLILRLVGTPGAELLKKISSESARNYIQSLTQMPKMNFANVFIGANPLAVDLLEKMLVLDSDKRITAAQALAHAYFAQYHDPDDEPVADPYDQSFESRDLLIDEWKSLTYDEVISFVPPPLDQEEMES
Mitogen-activated protein kinase 3 (Homo sapiens), sequence (P27361 whole entry): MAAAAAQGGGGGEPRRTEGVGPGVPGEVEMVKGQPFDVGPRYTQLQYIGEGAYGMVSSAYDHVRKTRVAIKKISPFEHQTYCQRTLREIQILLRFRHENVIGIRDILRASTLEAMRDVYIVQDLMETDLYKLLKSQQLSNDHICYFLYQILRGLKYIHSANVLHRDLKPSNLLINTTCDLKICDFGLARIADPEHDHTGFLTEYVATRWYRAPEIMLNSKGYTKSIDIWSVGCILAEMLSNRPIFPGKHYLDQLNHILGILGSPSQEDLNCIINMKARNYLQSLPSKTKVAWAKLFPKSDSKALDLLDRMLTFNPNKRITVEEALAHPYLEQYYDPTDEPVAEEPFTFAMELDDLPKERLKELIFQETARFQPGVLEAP
SRSF protein kinase 3 (Homo sapiens), sequence (Q9UPE1 whole entry): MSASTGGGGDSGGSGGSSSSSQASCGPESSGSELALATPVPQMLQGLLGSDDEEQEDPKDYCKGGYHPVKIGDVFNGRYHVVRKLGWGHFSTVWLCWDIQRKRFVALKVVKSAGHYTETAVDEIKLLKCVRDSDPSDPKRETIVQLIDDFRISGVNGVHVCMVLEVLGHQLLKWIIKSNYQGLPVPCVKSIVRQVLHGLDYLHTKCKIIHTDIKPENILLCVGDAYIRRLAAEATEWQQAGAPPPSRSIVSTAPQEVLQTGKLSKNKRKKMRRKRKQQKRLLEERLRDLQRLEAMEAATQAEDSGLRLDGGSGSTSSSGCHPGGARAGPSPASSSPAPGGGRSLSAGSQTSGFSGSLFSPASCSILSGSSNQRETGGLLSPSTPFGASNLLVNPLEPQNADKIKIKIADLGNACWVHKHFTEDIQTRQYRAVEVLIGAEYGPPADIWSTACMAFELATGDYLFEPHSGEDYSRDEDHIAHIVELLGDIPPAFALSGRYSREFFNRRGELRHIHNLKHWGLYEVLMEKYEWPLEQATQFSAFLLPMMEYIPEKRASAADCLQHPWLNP
Mitogen-activated protein kinase 11 (Homo sapiens), sequence (Q15759 whole entry): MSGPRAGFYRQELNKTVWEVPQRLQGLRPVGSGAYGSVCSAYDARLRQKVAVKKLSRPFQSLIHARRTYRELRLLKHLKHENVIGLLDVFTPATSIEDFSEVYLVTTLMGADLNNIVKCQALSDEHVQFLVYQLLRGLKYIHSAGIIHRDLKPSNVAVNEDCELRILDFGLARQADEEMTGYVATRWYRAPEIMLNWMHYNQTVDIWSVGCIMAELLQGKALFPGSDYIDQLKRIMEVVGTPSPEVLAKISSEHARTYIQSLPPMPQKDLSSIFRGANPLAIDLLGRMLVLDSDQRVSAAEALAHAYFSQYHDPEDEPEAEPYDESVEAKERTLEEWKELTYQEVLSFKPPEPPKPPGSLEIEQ

Structure (SMILES)	inhibition [1] [%]	inhibition [2] [%]	inhibition [3] [%]	inhibition [4] [%]	inhibition [5] [%]	inhibition [6] [%]	inhibition [7] [%]	inhibition [8] [%]	inhibition [9] [%]	inhibition [10] [%]
COc1cccc(-n2ncc3c(N/N=C/c4ccncc4)ncnc32)c1	7.65	-0.94	1.8	9.43	16.4	4.02	10.8	7.88	43.3	5.45
CCn1c(-c2nonc2N)nc2c(C#CC(C)(C)O)nc(O[C@@H](CN)c3ccccc3)cc21	0.99	-2	-2.07	1.44	1.33	-1.84	2.96	1.2	0.11	1.29
CCn1c(-c2nonc2N)nc2c(C#CC(C)(C)O)ncc(OCC3CCNCC3)c21	6.52	-0.11	3.41	-0.04	5.69	3.7	4.04	1.99	2.26	1.19
CCn1c(-c2nonc2N)nc2c(C#CC(C)(C)O)ncc(OC[C@@H]3CCCN3)c21	2.32	-2.22	-4.41	0.34	0.75	1.96	1.41	0.68	-1.56	0.36
NS(=O)(=O)c1ccc(-c2ccc3c(NC(=O)C4CC4)n[nH]c3c2)cc1	1.36	0.31	-1.45	7.62	5.94	2.34	-1.13	3.91	5.02	0.67
Fc1ccc(-c2ncn(C3CCNCC3)c2-c2ccnc(Oc3ccccc3)n2)cc1	3.04	-3.7	-2.18							
COc1cc2c(cc1Nc1nc(Nc3ccsc3C(N)=O)c3cc[nH]c3n1)N(C(=O)CN(C)C)CCC2	1.75	-1.49	-0.38			2.67	6.9	1.18	0.18	2.28
CCn1c(-c2nonc2N)nc2c(C#CCN)ncc(OCCCN)c21	-0.18	-0.3	3.44	2.31	-5.03	-2.25	0.63	2.51	-4.32	-2.6
COc1cc(C=NNc2ncnc3c2cnn3Cc2ccccc2)ccc1O	-1.19	-1.86	-0.84	-2.19	-2.5	-3.2	-2.27	-0.79	-6.14	-2.53
Cc1cc(-c2ccco2)cc(C)c1/C=C/c1cncc(-c2nn[nH]n2)c1	1.84	-1.41	-1.53	1.46	1.43	3.14	3.31	0.77	-1.04	0.9
Nc1nonc1-c1nc2cnccc2n1C1CCCCC1	2.55	-1.48	-1.01	-0.43	-3.77	-1.77	0.28	-3.11	1.87	-0.65
COc1cccc(COc2cc(-n3cnc4ccccc43)sc2C(N)=O)c1	3	-1.99	-1.01	1.67	8.88	1.92	4.36	-0.06	-2.46	-0.12
NS(=O)(=O)c1ccc(N/C=C2\C(=O)Nc3ccc4ncsc4c32)cc1	15.3	-1.67	0.72	18.6	23.4	4.61	15	4.52	4.84	2.86
NC(=O)c1sc(-n2cnc3cc(C(F)(F)F)ccc32)cc1OCc1ccccc1Br	0.48	-3.47	0.48	1.34	4.04	4.23	4.66	0.44	-0.68	1.27
